Reference: the supplement of paper PMC6992640

Key:
Experiment in all cases: cell viability of combination (% of vehicle); higher = less cytotoxic
Details in all cases: 1 µM; 72 h; partner dose: 10 nM
HCI01 = test system: HCI01 (cells of a triple-negative basal-like breast cancer xenograft)
Description: (§1)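 PDX cells were treated for 72 h with each drug at 1 µM plus afatinib (10 nM; 1 µM for WHIM30). Luciferase viability is expressed as percent of vehicle.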

UCD52 = test system: UCD52 (cells of a triple-negative basal-like breast cancer xenograft)
Description: as §1

WHIM2 = test system: WHIM2 (cells of a triple-negative basal-like breast cancer xenograft)
Description: as §1

SMILES	cell viability of combination (HCI01)	cell viability of combination (UCD52)	cell viability of combination (WHIM2)
CCOc1cc2ncc(C#N)c(Nc3ccc(F)c(Cl)c3)c2cc1NC(=O)C=CCN(C)C [Pelitinib (EKB-569)] + CN(C)C/C=C/C(=O)Nc1cc2c(Nc3ccc(F)c(Cl)c3)ncnc2cc1O[C@H]1CCOC1 [Afatinib]	72.1	28.6	22.1
COc1cc2nccc(Oc3ccc(NC(=O)C4(C(=O)Nc5ccc(F)cc5)CC4)cc3)c2cc1OC.O=C(O)CC(O)C(=O)O [Cabozantinib malate (XL184)] + CN(C)C/C=C/C(=O)Nc1cc2c(Nc3ccc(F)c(Cl)c3)ncnc2cc1O[C@H]1CCOC1 [Afatinib]	50.8	–	43.2
CCN(CC)CCNC(=O)c1c(C)[nH]c(C=C2C(=O)Nc3ccc(F)cc32)c1C [Sunitinib] + CN(C)C/C=C/C(=O)Nc1cc2c(Nc3ccc(F)c(Cl)c3)ncnc2cc1O[C@H]1CCOC1 [Afatinib]	38.8	50.4	25.7
CC(NCCCc1cccc(C(F)(F)F)c1)c1cccc2ccccc12.Cl (configuration not stated) [Cinacalcet HCl] + CN(C)C/C=C/C(=O)Nc1cc2c(Nc3ccc(F)c(Cl)c3)ncnc2cc1O[C@H]1CCOC1 [Afatinib]	58.1	67.7	43.1
CN(C)CC=CC(=O)Nc1cc2c(Nc3ccc(F)c(Cl)c3)ncnc2cc1OC1CCOC1.O=C(O)C=CC(=O)O.O=C(O)C=CC(=O)O (configuration not stated) [Afatinib dimaleate] + CN(C)C/C=C/C(=O)Nc1cc2c(Nc3ccc(F)c(Cl)c3)ncnc2cc1O[C@H]1CCOC1 [Afatinib]	50.8	24.5	35.4
CCC(NC(=O)C(C)NC)C(=O)N1CC(O)CC1Cc1c(-c2[nH]c3cc(F)ccc3c2CC2CC(O)CN2C(=O)C(CC)NC(=O)C(C)NC)[nH]c2cc(F)ccc12 (configuration not stated) + CN(C)C/C=C/C(=O)Nc1cc2c(Nc3ccc(F)c(Cl)c3)ncnc2cc1O[C@H]1CCOC1 [Afatinib]	42.3	53.5	19.1
CN1CCN(CCCN2c3ccccc3Sc3ccc(C(F)(F)F)cc32)CC1.Cl.Cl [Trifluoperazine 2HCl] + CN(C)C/C=C/C(=O)Nc1cc2c(Nc3ccc(F)c(Cl)c3)ncnc2cc1O[C@H]1CCOC1 [Afatinib]	56.1	73.1	44
C=CC(=O)Nc1cc(Nc2nccc(-c3cn(C)c4ccccc34)n2)c(OC)cc1N(C)CCN(C)C + CN(C)C/C=C/C(=O)Nc1cc2c(Nc3ccc(F)c(Cl)c3)ncnc2cc1O[C@H]1CCOC1 [Afatinib]	40	50.2	34.9
CC(C)COc1ccc(CNC(=O)N(Cc2ccc(F)cc2)C2CCN(C)CC2)cc1 [Pimavanserin] + CN(C)C/C=C/C(=O)Nc1cc2c(Nc3ccc(F)c(Cl)c3)ncnc2cc1O[C@H]1CCOC1 [Afatinib]	52.8	65.2	50.8
Cc1cc(-n2c(=O)[nH]c(=O)n(C)c2=O)ccc1Oc1ccc(SC(F)(F)F)cc1 [Toltrazuril] + CN(C)C/C=C/C(=O)Nc1cc2c(Nc3ccc(F)c(Cl)c3)ncnc2cc1O[C@H]1CCOC1 [Afatinib]	58.1	76.1	48.4
CNC(=O)c1cc(Oc2ccc(NC(=O)Nc3ccc(Cl)c(C(F)(F)F)c3)cc2)ccn1 [Sorafenib] + CN(C)C/C=C/C(=O)Nc1cc2c(Nc3ccc(F)c(Cl)c3)ncnc2cc1O[C@H]1CCOC1 [Afatinib]	49.6	52.2	48.5
COc1cc(C(=O)NS(=O)(=O)c2ccccc2C)ccc1Cc1cn(C)c2ccc(NC(=O)OC3CCCC3)cc12 [Zafirlukast] + CN(C)C/C=C/C(=O)Nc1cc2c(Nc3ccc(F)c(Cl)c3)ncnc2cc1O[C@H]1CCOC1 [Afatinib]	61.4	71.6	52.2
CN1CCCC1CCOC(C)(c1ccccc1)c1ccc(Cl)cc1.O=C(O)C=CC(=O)O (configuration not stated) [Clemastine Fumarate] + CN(C)C/C=C/C(=O)Nc1cc2c(Nc3ccc(F)c(Cl)c3)ncnc2cc1O[C@H]1CCOC1 [Afatinib]	54.6	–	54
CC(NCCCc1cccc(C(F)(F)F)c1)c1cccc2ccccc12 (configuration not stated) [Cinacalcet] + CN(C)C/C=C/C(=O)Nc1cc2c(Nc3ccc(F)c(Cl)c3)ncnc2cc1O[C@H]1CCOC1 [Afatinib]	51.6	–	46.1
CS(=O)(=O)O.Cc1c(O)cccc1C(=O)NC(CSc1ccccc1)C(O)CN1CC2CCCCC2CC1C(=O)NC(C)(C)C (configuration not stated) [Nelfinavir Mesylate] + CN(C)C/C=C/C(=O)Nc1cc2c(Nc3ccc(F)c(Cl)c3)ncnc2cc1O[C@H]1CCOC1 [Afatinib]	44.5	–	53.6
Cl.Clc1ccccc1CN1CCc2sccc2C1 [Ticlopidine HCl] + CN(C)C/C=C/C(=O)Nc1cc2c(Nc3ccc(F)c(Cl)c3)ncnc2cc1O[C@H]1CCOC1 [Afatinib]	57.8	–	47.9
CCOC(=O)C1=C(COCCN)NC(C)=C(C(=O)OC)C1c1ccccc1Cl.O=S(=O)(O)c1ccccc1 (configuration not stated) [Amlodipine Besylate] + CN(C)C/C=C/C(=O)Nc1cc2c(Nc3ccc(F)c(Cl)c3)ncnc2cc1O[C@H]1CCOC1 [Afatinib]	59.5	–	51.7

SMILES	cell viability of combination (HCI01)	cell viability of combination (UCD52)	cell viability of combination (WHIM2)
CC[C@H](C)[C@H]1O[C@]2(CC[C@@H]1C)C[C@@H]1C[C@@H](C/C=C(\C)[C@@H](O[C@H]3C[C@H](OC)[C@@H](O[C@H]4C[C@H](OC)[C@@H](O)[C@H](C)O4)[C@H](C)O3)[C@@H](C)/C=C/C=C3\CO[C@@H]4[C@H](O)C(C)=C[C@@H](C(=O)O1)[C@]34O)O2 [Ivermectin] + CN(C)C/C=C/C(=O)Nc1cc2c(Nc3ccc(F)c(Cl)c3)ncnc2cc1O[C@H]1CCOC1 [Afatinib]	46	–	44.5
COc1ccccc1OCCNCC(O)COc1cccc2[nH]c3ccccc3c12 (configuration not stated) [Carvedilol] + CN(C)C/C=C/C(=O)Nc1cc2c(Nc3ccc(F)c(Cl)c3)ncnc2cc1O[C@H]1CCOC1 [Afatinib]	48.7	–	41.1
COC(=O)C1=C(C)NC(C)=C(C(=O)OCCN(C)Cc2ccccc2)C1c1cccc([N+](=O)[O-])c1.Cl (configuration not stated) [Nicardipine HCl] + CN(C)C/C=C/C(=O)Nc1cc2c(Nc3ccc(F)c(Cl)c3)ncnc2cc1O[C@H]1CCOC1 [Afatinib]	58.7	–	48
CO[C@H]1C[C@@H]2CC[C@@H](C)[C@@](O)(O2)C(=O)C(=O)N2CCCC[C@H]2C(=O)O[C@H]([C@H](C)C[C@@H]2CC[C@@H](O)[C@H](OC)C2)CC(=O)[C@H](C)/C=C(\C)[C@@H](O)[C@@H](OC)C(=O)[C@H](C)C[C@H](C)/C=C/C=C/C=C/1C [Rapamycin (Sirolimus)] + CN(C)C/C=C/C(=O)Nc1cc2c(Nc3ccc(F)c(Cl)c3)ncnc2cc1O[C@H]1CCOC1 [Afatinib]	51	–	39.3
Oc1c(Cl)cc(Cl)c2cccnc12 [Chloroxine] + CN(C)C/C=C/C(=O)Nc1cc2c(Nc3ccc(F)c(Cl)c3)ncnc2cc1O[C@H]1CCOC1 [Afatinib]	56.1	–	45.9
[O-]n1ccccc1=S.[O-]n1ccccc1=S.[Zn+2] [Zinc Pyrithione] + CN(C)C/C=C/C(=O)Nc1cc2c(Nc3ccc(F)c(Cl)c3)ncnc2cc1O[C@H]1CCOC1 [Afatinib]	47.4	–	33.9
CCN1CCN(Cc2ccc(Nc3ncc(F)c(-c4cc(F)c5nc(C)n(C(C)C)c5c4)n3)nc2)CC1.CS(=O)(=O)O + CN(C)C/C=C/C(=O)Nc1cc2c(Nc3ccc(F)c(Cl)c3)ncnc2cc1O[C@H]1CCOC1 [Afatinib]	40.5	–	82.2
CC[C@@H]1/C=C(\C)C[C@H](C)C[C@H](OC)[C@H]2O[C@@](O)(C(=O)C(=O)N3CCCC[C@H]3C(=O)O[C@H](/C(C)=C/[C@@H]3CC[C@H](Cl)[C@H](OC)C3)[C@H](C)[C@@H](O)CC1=O)[C@H](C)C[C@@H]2OC [Pimecrolimus] + CN(C)C/C=C/C(=O)Nc1cc2c(Nc3ccc(F)c(Cl)c3)ncnc2cc1O[C@H]1CCOC1 [Afatinib]	51.2	–	42.6
CN(C)c1ccc(C(=C2C=CC(=[N+](C)C)C=C2)c2ccc(N(C)C)cc2)cc1.[Cl-] [Crystal Violet] + CN(C)C/C=C/C(=O)Nc1cc2c(Nc3ccc(F)c(Cl)c3)ncnc2cc1O[C@H]1CCOC1 [Afatinib]	45	–	28.4
COc1cc(C(=O)O)ccc1NC(=O)C1NC(CC(C)(C)C)C(C#N)(c2ccc(Cl)cc2F)C1c1cccc(Cl)c1F (configuration not stated) + CN(C)C/C=C/C(=O)Nc1cc2c(Nc3ccc(F)c(Cl)c3)ncnc2cc1O[C@H]1CCOC1 [Afatinib]	49.1	–	44.7
COc1cc(Nc2c(C#N)cnc3cc(OCCCN4CCN(C)CC4)c(OC)cc23)c(Cl)cc1Cl [Bosutinib (SKI-606)] + CN(C)C/C=C/C(=O)Nc1cc2c(Nc3ccc(F)c(Cl)c3)ncnc2cc1O[C@H]1CCOC1 [Afatinib]	40.3	–	38
CN1CCN(CCOc2cc(OC3CCOCC3)c3c(Nc4c(Cl)ccc5c4OCO5)ncnc3c2)CC1 [Saracatinib (AZD0530)] + CN(C)C/C=C/C(=O)Nc1cc2c(Nc3ccc(F)c(Cl)c3)ncnc2cc1O[C@H]1CCOC1 [Afatinib]	41.1	–	24.5
CN(C)CC=CC(=O)Nc1cc2c(Nc3ccc(F)c(Cl)c3)ncnc2cc1OC1CCOC1 (configuration not stated) [Afatinib (BIBW2992)] + CN(C)C/C=C/C(=O)Nc1cc2c(Nc3ccc(F)c(Cl)c3)ncnc2cc1O[C@H]1CCOC1 [Afatinib]	44.6	–	32.4
CC(C)CC(NC(=O)CNC(=O)c1cc(Cl)ccc1Cl)B(O)O (configuration not stated) + CN(C)C/C=C/C(=O)Nc1cc2c(Nc3ccc(F)c(Cl)c3)ncnc2cc1O[C@H]1CCOC1 [Afatinib]	37	–	94.3
CC[C@@]1(O)C(=O)OCc2c1cc1n(c2=O)Cc2cc3c(CN(C)C)c(O)ccc3nc2-1 [Topotecan] + CN(C)C/C=C/C(=O)Nc1cc2c(Nc3ccc(F)c(Cl)c3)ncnc2cc1O[C@H]1CCOC1 [Afatinib]	40.1	–	31.4
COc1ccc(C[C@H](N)C(=O)N[C@@H]2[C@H](O)[C@H](n3cnc4c(N(C)C)ncnc43)O[C@@H]2CO)cc1.Cl.Cl [Puromycin dihydrochloride] + CN(C)C/C=C/C(=O)Nc1cc2c(Nc3ccc(F)c(Cl)c3)ncnc2cc1O[C@H]1CCOC1 [Afatinib]	69.5	–	82.6
